Assay results from PubChem BioAssay (NCI).
The panel holds about 83,000 compounds, 20% with a hit somewhere; the sample as a whole holds those more often.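 How to read the values: 0–100, growth inhibition (40 = 60% inhibited); 0, no net growth; -100 to 0, cell death (-40 = 40% of starting cells died; -100 = all dead).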 Values without a mark were called inactive. Calls of active or inactive are those of the source. How the source made its calls: active means growth percent below 10; inactive means the rest.

System: 786-0 renal
Experiment: NCI-60 one-dose screen, 48 h (100 = growth as untreated, 0 = no growth, -100 = all killed)
Conditions: 10 µM unless noted

| SMILES | growth |
| --- | --- |
| O=C(Cc1ccc(F)c(Cl)c1)Nc1cc(C2(C(F)(F)F)CC2)nn1CC1CCCCC1 | 9.17% (active) |
| O=C(S)CNC(=O)c1ccccc1 | 98.1% |
| COc1cc(CCC[P+](c2ccccc2)(c2ccccc2)c2ccccc2)c(OC)c(OC)c1OC | 75.3% |
| COc1cc2cc(Oc3ccc(NC(=O)Nc4ccc(Cl)c(C(F)(F)F)c4)cc3)c(C)nc2cc1OCCN1CCOCC1 | 29.2% |
| Cc1cc2nc3cc(C)c(N)cc3[n+](-c3ccccc3)c2cc1N | 58.6% |
| CN1CCN(c2ccc(-c3cc4c(Nc5ccc(F)c(Cl)c5)ncnn4c3)cc2)CC1 | 89.6% |
| COc1ccc(S(=O)(=O)n2cc(C3OC(c4cc(OC)c(OC)c(OC)c4)=NN3C(C)=O)c3ccccc32)cc1OC (stereo not drawn) | 86.3% |
| COc1nc2ccc(C)cc2cc1-c1nc2c(cnn2-c2ccccc2)c(=O)[nH]1 | 95.3% |
| Cc1cccc2c3c(sc12)C(c1ccc(Cl)cc1)C(C#N)=C(N)O3 (stereo not drawn) | 29% |
| CN(C)c1ccc2nc3ccc(=[N+](C)C)c([N+](=O)[O-])c-3sc2c1 | 31.9% |
| Cc1ccc(C(=O)N/N=C/c2cccc(Oc3ccccc3)c2)cn1 | 18.3% |
| Cc1c(C(=O)N[C@@H](Cc2ccccc2)C(=O)C(=O)NCc2ccc(F)cc2)[nH]c2ccccc2c1=O | 102% |
| Cc1c(C(=O)NCCCc2ccccc2)sc2ncc(-c3ccc(Br)cc3)n12 | 100% |
| COc1ccc(-c2conc2-c2ccccc2)cc1 | 27% |
| Cc1ccccc1C(=O)NN | 112% |
| CCS(=O)(=O)c1ncnc2nc[nH]c12 | 95% |
| CCCCC[C@H](O)C/C=C1/C(=O)C=C[C@@H]1C/C=C\CCCC(=O)O | 83.3% |
| C=C1CC[C@H](C(C)C)[C@@H]2[C@H]1[C@H]1CC(=C)[C@@H](O)CC[C@@](C)(O)[C@@H]2O1 | 82.6% |
| COc1ccc(-c2[nH]c3ccc(OC)cc3c2/C=C(\C#N)S(=O)(=O)c2ccccc2)cc1 | 27.8% |

| SMILES | growth |
| --- | --- |
| COc1ccc(C(=O)n2nc(-c3ccccc3)nc2N)cc1OC | 96.1% |
| O=c1ccn(Cc2cn(-c3c4ccccc4nc4ccccc34)nn2)c(=O)[nH]1 | 90.9% |
| CC/C=C\C[C@@H](O)C/C=C1/C(=O)C=C[C@H]1C/C=C\CCCC(=O)OC | 30.5% |
| CCCCn1c(=O)c(-c2cc(-c3ccc(Cl)cc3)nc(-c3ccc(Cl)cc3)c2)cc2cc(Cl)ccc21 | 106% |
| Cc1nc2cnc(N)c(C#Cc3cncc(C(=O)Nc4ccc(CN5CCN(C)CC5)c(C(F)(F)F)c4)c3)c2nc1C | 35% |
| O=C1/C(=C/c2ccc(F)cc2)Sc2c(Br)cccc21 | 100% |
| Cc1ccc(-c2nc(N3CCN(C(=O)c4ccc(OC(F)(F)F)cc4)CC3)c3ccccc3n2)cc1 | 81.7% |
| CCOC(=O)c1c2c(n(-c3ccc(C#N)cc3)c1-c1ccccc1)C=CCC2 | 101% |
| CCOc1c(B(O)O)cccc1-c1nc2ccc3[nH]ncc3c2c2c1CCCC2 | 47.7% |
| CCOC(=O)C1=C(N)Oc2c(sc3c(CC)cccc23)C1c1ccc(F)cc1 (stereo not drawn) | 35.4% |
| CCCCCCn1c(-c2ccc(C(=O)O/N=C(\N)c3ccc4ccccc4c3)cc2)nc(-c2ccccc2)c1-c1ccccc1 | 4.48% (active) |
| C=C(C)C1CCC2(C)OC2C1 (stereo not drawn) | 98.7% |
| Clc1ccc(C(/C=C/c2sc(Cl)nc2Cl)=N/Nc2cc(Cl)cc(Cl)c2)cc1 | 106% |
| c1ccc2c(-c3nc(-c4c[nH]c5ccncc45)cs3)c[nH]c2c1 | 64.9% |
| c1ccc(CO[C@H]2CO[C@H]3[C@@H]2OC[C@@H]3Oc2ccc(Nc3ncnc4ccsc34)cc2)cc1 | 87.2% |
| COc1cc2cc(Oc3ccc(NC(=O)Nc4ccc(Cl)c(Cl)c4)cc3)c(C)nc2cc1OCCN1CCOCC1 | 91.5% |
| Cc1nc2ccccc2c(/C=C/c2ccccc2)c1C(=O)/C=C/c1ccc(C(F)(F)F)cc1 | -76.4% (active) |
| CCOC(=O)c1nc(Nc2ccc(C(C)=O)cc2)sc1C | 96.5% |
| CCOC(=O)Nc1ccc(-c2nc(-c3cccc(OCCN4CCOCC4)c3)c(-c3ccnc(Br)c3)[nH]2)cc1 | -5.12% (active) |
